Compounds without any hit were thinned out: in the full panel of roughly 79,000, 15% have a hit. Values without a mark were called inactive. Rule as the data show it: active = growth inhibition above about 70%; inactive = the rest.
Experiment: NCI Yeast Anticancer Drug Screen. Data for the mec2-1 strain (AID 157)
Details: S. cerevisiae mec2-1 strain, at 1.2 µM, active compounds read high
How it was run: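 Growth inhibition is read against vehicle-treated controls after compound exposure of the mec2-1 yeast strain, which is defective in DNA damage repair or cell cycle control.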

Which growth inhibition does the source give for `CCN(CC)CC[n+]1ccc2c(C)c3[nH]c4ccc(O)cc4c3c(C)c2c1` here?
Its growth inhibition is -2%.

For `O=[n+]1c2ccc(Cl)cc2n([O-])c2ccc(Cl)cc21`, which growth inhibition is on record?
The growth inhibition was -1%.

Which growth inhibition does the source give for `CCOP(=O)(OCC)C(Cc1ccccc1)N=C(c1ccccc1)c1ccccc1` (stereo not drawn) here?
The growth inhibition was 18%.

Which growth inhibition does the source give for `CC[C@@]1(O)C(=O)OCc2c1cc1n(c2=O)Cc2cc3c(N)cccc3nc2-1` here?
The growth inhibition was -7%.

For `COC1C=COC2(C)Oc3c(C)c(O)c4c(c3C2=O)/C(=N/C2CCC(O)OC2C)C=C(NC(=O)/C(C)=C\C(=O)C2CC2C(O)C(C)C(O)C(C)C(OC(C)=O)C1C)C4=O` (stereo not drawn), which growth inhibition is on record?
Its growth inhibition is 0%.

Which growth inhibition does the source give for `COc1cc2c(c(OC)c1OC)-c1c(cc3c(c1OC)OCO3)CC(C)C(C)(O)C2OC(=O)c1ccccc1` (stereo not drawn) here?
Its growth inhibition is -2%.

With `O=c1ssc2ncccc12` as the molecule, how does the growth inhibition read?
Its growth inhibition is 3%.

Which growth inhibition does the source give for `O=C1C2C(C(=O)N1c1ccc(OCc3ccccc3)cc1)C1c3ccccc3C2C2CCCCN21` (stereo not drawn) here?
Its growth inhibition is -7%.

For `COc1ccc(-c2cn(-c3ccc(I)cc3)c3ncnc(N)c23)cc1`, which growth inhibition is on record?
Its growth inhibition is -4%.

For `CCOC(=O)C(NC(=O)c1ccccc1)(N1CCN(c2cc3c(cc2F)c(=O)c(C(=O)O)cn3C2CC2)CC1)C(F)(F)F` (stereo not drawn), which growth inhibition is on record?
Its growth inhibition is -1%.

For `C/C(=N\O)C1CC2C=C(C#N)C1N(Cc1ccccc1)C2` (stereo not drawn), which growth inhibition is on record?
Its growth inhibition is 0%.

With `CC/C(=C(\c1ccccc1)c1ccc(OCCN(C)C)cc1)c1ccccc1` as the molecule, how does the growth inhibition read?
Its growth inhibition is -9%.

For `COc1ccccc1N=NC(C(=O)c1ccccc1)C(=O)c1ccccc1`, which growth inhibition is on record?
The growth inhibition was -57%.

With `CC(O)C(O)C(O)C(/C=N\Nc1ccccc1)=N/Nc1ccccc1` (stereo not drawn) as the molecule, how does the growth inhibition read?
The growth inhibition was -4%.

Which growth inhibition does the source give for `COc1ccc(/C=C2\SC(=S)N(/C=C/c3nc4ccccc4[nH]c3=O)C2=O)cc1OC` here?
The growth inhibition was 3%.

With `N#CN=Nc1cc(Cl)c(N=NC#N)cc1Cl` as the molecule, how does the growth inhibition read?
Its growth inhibition is -14%.

For `Cc1ccc(S(=O)(=O)Oc2cc(Cl)c(Cl)cc2Cl)cc1`, which growth inhibition is on record?
The growth inhibition was -1%.

With `c1ccc2c(c1)Oc1cccc3cccc-2c13` as the molecule, how does the growth inhibition read?
Its growth inhibition is -6%.

Which growth inhibition does the source give for `O=C(c1ccc(Cl)cc1Cl)C(Cl)Cl` here?
The growth inhibition was -22%.

With `CC(C)C1=CCC2C(=C1)CCC1C(C)(C(=O)O)CCCC21C` (stereo not drawn) (tested in a mixture with another compound) as the molecule, how does the growth inhibition read?
The growth inhibition was 18%.

For `COc1cc(/C=C2\CCc3ccccc3C2=O)cc(OC)c1OC`, which growth inhibition is on record?
The growth inhibition was -17%.

With `CC(=O)[O][Bi]([c]1ccccc1)[c]1ccccc1` as the molecule, how does the growth inhibition read?
Its growth inhibition is 29%.

For `S=C(N/N=C/c1ccccn1)Nc1ccc(Cl)cc1`, which growth inhibition is on record?
The growth inhibition was -5%.

With `COc1cc(CC2CC(c3ccc4c(c3)OCO4)OC2=O)cc(OC)c1OC` (stereo not drawn) as the molecule, how does the growth inhibition read?
Its growth inhibition is 0%.

Which growth inhibition does the source give for `CNC1C(OC2C(OC3C(O)C(O)C(N=C(N)N)C(O)C3N=C(N)N)OC(C)C2(O)CO)OC(CO)C(O)C1O` (stereo not drawn) here?
The growth inhibition was -2%.

Which growth inhibition does the source give for `NNC(=O)CCc1ccc2ccc3ccccc3c2c1` here?
The growth inhibition was -1%.

Which growth inhibition does the source give for `Oc1ccc2ccccc2c1C(c1ccc(Cl)cc1)c1c(O)ccc2ccccc12` here?
The growth inhibition was -72%.

With `CCCCN(CCCC)CCSc1ccc(Cl)cc1` as the molecule, how does the growth inhibition read?
The growth inhibition was -5%.

Which growth inhibition does the source give for `CCC(C)COC(=O)c1ccc(N=Cc2ccc(C=Nc3ccc(C(=O)OCC(C)CC)cc3)cc2)cc1` (stereo not drawn) here?
Its growth inhibition is -3%.

For `CC1(C)C(=O)OC(n2cc(F)c(=O)[nH]c2=O)C1=O` (stereo not drawn), which growth inhibition is on record?
Its growth inhibition is -31%.

For `O=[N+]([O-])CC(SCc1ccccc1)c1ccc2c(c1)OCO2` (stereo not drawn), which growth inhibition is on record?
Its growth inhibition is -2%.

For `COc1cc2c(cc1[N+](=O)[O-])C(=O)C(Br)(Br)CCC2`, which growth inhibition is on record?
Its growth inhibition is 35%.

With `OCC1OC(OCC(O)C(O)C(O)C(/C=N/Nc2ccccc2)=N/Nc2ccccc2)C(O)C(O)C1O` (stereo not drawn) as the molecule, how does the growth inhibition read?
The growth inhibition was -2%.

With `COc1ccc(N=C2C(=O)Nc3ccc(Br)cc32)cc1` as the molecule, how does the growth inhibition read?
The growth inhibition was -19%.

For `Cn1c(=O)c2ccccc2c2ccccc21`, which growth inhibition is on record?
Its growth inhibition is 0%.

With `CC[n+]1ccc2c(C)c3[nH]c4ccc(O)cc4c3c(C)c2c1` as the molecule, how does the growth inhibition read?
The growth inhibition was -15%.

Which growth inhibition does the source give for `CC(=O)ON1C(=O)c2cccc3cccc(c23)C1=O` here?
The growth inhibition was -4%.

With `COc1ccc2ccc3ccccc3c2c1C=O` as the molecule, how does the growth inhibition read?
Its growth inhibition is -6%.

For `OC1CCCc2c1cc1ccc3cccc4ccc2c1c34` (stereo not drawn), which growth inhibition is on record?
The growth inhibition was -5%.

Same assay, conditions: S. cerevisiae mec2-1 strain, at 3.7 µM, active compounds read high

With `CCN(CC)CC[n+]1ccc2c(C)c3[nH]c4ccc(O)cc4c3c(C)c2c1` as the molecule, how does the growth inhibition read?
Its growth inhibition is -13%.

For `O=[n+]1c2ccc(Cl)cc2n([O-])c2ccc(Cl)cc21`, which growth inhibition is on record?
Its growth inhibition is 0%.

With `CCOP(=O)(OCC)C(Cc1ccccc1)N=C(c1ccccc1)c1ccccc1` (stereo not drawn) as the molecule, how does the growth inhibition read?
Its growth inhibition is 8%.

For `CC[C@@]1(O)C(=O)OCc2c1cc1n(c2=O)Cc2cc3c(N)cccc3nc2-1`, which growth inhibition is on record?
Its growth inhibition is -1%.

With `COC1C=COC2(C)Oc3c(C)c(O)c4c(c3C2=O)/C(=N/C2CCC(O)OC2C)C=C(NC(=O)/C(C)=C\C(=O)C2CC2C(O)C(C)C(O)C(C)C(OC(C)=O)C1C)C4=O` (stereo not drawn) as the molecule, how does the growth inhibition read?
The growth inhibition was 0%.

Which growth inhibition does the source give for `COc1cc2c(c(OC)c1OC)-c1c(cc3c(c1OC)OCO3)CC(C)C(C)(O)C2OC(=O)c1ccccc1` (stereo not drawn) here?
Its growth inhibition is 12%.

Which growth inhibition does the source give for `O=c1ssc2ncccc12` here?
The growth inhibition was 6%.

Which growth inhibition does the source give for `O=C1C2C(C(=O)N1c1ccc(OCc3ccccc3)cc1)C1c3ccccc3C2C2CCCCN21` (stereo not drawn) here?
Its growth inhibition is -6%.

Which growth inhibition does the source give for `COc1ccc(-c2cn(-c3ccc(I)cc3)c3ncnc(N)c23)cc1` here?
The growth inhibition was -4%.

For `CCOC(=O)C(NC(=O)c1ccccc1)(N1CCN(c2cc3c(cc2F)c(=O)c(C(=O)O)cn3C2CC2)CC1)C(F)(F)F` (stereo not drawn), which growth inhibition is on record?
Its growth inhibition is -2%.

For `C/C(=N\O)C1CC2C=C(C#N)C1N(Cc1ccccc1)C2` (stereo not drawn), which growth inhibition is on record?
Its growth inhibition is 3%.

Which growth inhibition does the source give for `CC/C(=C(\c1ccccc1)c1ccc(OCCN(C)C)cc1)c1ccccc1` here?
Its growth inhibition is -11%.

Which growth inhibition does the source give for `COc1ccccc1N=NC(C(=O)c1ccccc1)C(=O)c1ccccc1` here?
Its growth inhibition is -31%.

With `CC(O)C(O)C(O)C(/C=N\Nc1ccccc1)=N/Nc1ccccc1` (stereo not drawn) as the molecule, how does the growth inhibition read?
Its growth inhibition is 1%.

With `COc1ccc(/C=C2\SC(=S)N(/C=C/c3nc4ccccc4[nH]c3=O)C2=O)cc1OC` as the molecule, how does the growth inhibition read?
The growth inhibition was 5%.

Which growth inhibition does the source give for `N#CN=Nc1cc(Cl)c(N=NC#N)cc1Cl` here?
The growth inhibition was -17%.

With `Cc1ccc(S(=O)(=O)Oc2cc(Cl)c(Cl)cc2Cl)cc1` as the molecule, how does the growth inhibition read?
Its growth inhibition is -1%.

Which growth inhibition does the source give for `c1ccc2c(c1)Oc1cccc3cccc-2c13` here?
Its growth inhibition is 4%.

For `O=C(c1ccc(Cl)cc1Cl)C(Cl)Cl`, which growth inhibition is on record?
Its growth inhibition is -24%.

Which growth inhibition does the source give for `CC(C)C1=CCC2C(=C1)CCC1C(C)(C(=O)O)CCCC21C` (stereo not drawn) (tested in a mixture with another compound) here?
The growth inhibition was 13%.

For `COc1cc(/C=C2\CCc3ccccc3C2=O)cc(OC)c1OC`, which growth inhibition is on record?
Its growth inhibition is 10%.

Which growth inhibition does the source give for `CC(=O)[O][Bi]([c]1ccccc1)[c]1ccccc1` here?
The growth inhibition was 30%.

With `S=C(N/N=C/c1ccccn1)Nc1ccc(Cl)cc1` as the molecule, how does the growth inhibition read?
Its growth inhibition is -6%.

For `COc1cc(CC2CC(c3ccc4c(c3)OCO4)OC2=O)cc(OC)c1OC` (stereo not drawn), which growth inhibition is on record?
The growth inhibition was -2%.

For `CNC1C(OC2C(OC3C(O)C(O)C(N=C(N)N)C(O)C3N=C(N)N)OC(C)C2(O)CO)OC(CO)C(O)C1O` (stereo not drawn), which growth inhibition is on record?
The growth inhibition was -1%.

With `NNC(=O)CCc1ccc2ccc3ccccc3c2c1` as the molecule, how does the growth inhibition read?
Its growth inhibition is -1%.

For `Oc1ccc2ccccc2c1C(c1ccc(Cl)cc1)c1c(O)ccc2ccccc12`, which growth inhibition is on record?
The growth inhibition was -67%.

With `CCCCN(CCCC)CCSc1ccc(Cl)cc1` as the molecule, how does the growth inhibition read?
The growth inhibition was -5%.

With `CCC(C)COC(=O)c1ccc(N=Cc2ccc(C=Nc3ccc(C(=O)OCC(C)CC)cc3)cc2)cc1` (stereo not drawn) as the molecule, how does the growth inhibition read?
The growth inhibition was -2%.

For `CC1(C)C(=O)OC(n2cc(F)c(=O)[nH]c2=O)C1=O` (stereo not drawn), which growth inhibition is on record?
Its growth inhibition is -5%.

Which growth inhibition does the source give for `O=[N+]([O-])CC(SCc1ccccc1)c1ccc2c(c1)OCO2` (stereo not drawn) here?
Its growth inhibition is 42%.

With `COc1cc2c(cc1[N+](=O)[O-])C(=O)C(Br)(Br)CCC2` as the molecule, how does the growth inhibition read?
The growth inhibition was 41%.

For `OCC1OC(OCC(O)C(O)C(O)C(/C=N/Nc2ccccc2)=N/Nc2ccccc2)C(O)C(O)C1O` (stereo not drawn), which growth inhibition is on record?
The growth inhibition was 16%.

For `COc1ccc(N=C2C(=O)Nc3ccc(Br)cc32)cc1`, which growth inhibition is on record?
Its growth inhibition is -13%.

With `Cn1c(=O)c2ccccc2c2ccccc21` as the molecule, how does the growth inhibition read?
Its growth inhibition is 0%.

For `CC[n+]1ccc2c(C)c3[nH]c4ccc(O)cc4c3c(C)c2c1`, which growth inhibition is on record?
Its growth inhibition is -1%.

Which growth inhibition does the source give for `CC(=O)ON1C(=O)c2cccc3cccc(c23)C1=O` here?
Its growth inhibition is 33%.

For `COc1ccc2ccc3ccccc3c2c1C=O`, which growth inhibition is on record?
The growth inhibition was -6%.

For `OC1CCCc2c1cc1ccc3cccc4ccc2c1c34` (stereo not drawn), which growth inhibition is on record?
The growth inhibition was -5%.

From PubChem BioAssay (NCI)
